Data as given in PubChem BioAssay (EPA / NIEHS).
Some structures have more than one record in an assay (separate samples or runs), and their calls can disagree. Calls of active or inactive are those of the source. The calls were made as follows: active = hit-call score of the fitted dose curve at least 0.9, where 1 is the maximum; inactive = score below 0.9.

Columns and labels:
[1] = ATG_CRE_CIS: Attagene CIS-FACTORIAL HepG2 Assay for human cAMP Responsive Element (CRE) binding protein 3 (AID 2282926); conditions: HepG2 CRE cis-reporter, Attagene multiplexed mRNA; actives raise or lower the signal
Method in brief: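 Multiplexed transcription-unit reporters transfected into HepG2; 24 h dosing; RT-PCR/capillary electrophoresis fluorescence read-out; bidirectional fit vs DMSO.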

[2] = target: CCAAT/enhancer-binding protein beta (Homo sapiens) (UniProt P17676); experiment: ATG_C_EBP_CIS: Attagene CIS-FACTORIAL HepG2 Assay for human CCAAT/Enhancer Binding Protein (C/EBP) beta (AID 2282927); conditions: HepG2 Attagene cis-factorial transcription factor reporter; actives raise or lower the signal
Method in brief: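 HepG2, transient MRTU transfection, 24 h treatment. RT-PCR plus CE fluorescence; DMSO negative control, bidirectional fit.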

[3] = ATG_DR4_LXR_CIS: Attagene CIS-FACTORIAL HepG2 Assay for human Liver X Receptor (LXR), DR4 submotif (AID 2282929); conditions: HepG2 Attagene DR4 cis-reporter, mRNA transcription; actives raise or lower the signal
Method in brief: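 Transiently transfected HepG2 liver cells; cis-regulated reporters; 24 h dosing. RT-PCR plus CE read-out of reporter mRNA. DMSO baseline, bidirectional curve fitting.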

[4] = ATG_AP_1_CIS: Attagene CIS-FACTORIAL HepG2 Assay for human Activator Protein 1 (AP-1) (AID 2282931); conditions: HepG2 Attagene cis-factorial AP-1 reporter mRNA; actives raise or lower the signal
Method in brief: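 We transfected HepG2 cells transiently with a set of cis-regulated reporter transcription units, dosed them for 24 h, and quantified reporter mRNA via RT-PCR and capillary electrophoresis, scoring gain or loss of signal relative to DMSO.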

[5] = ATG_AP_2_CIS: Attagene CIS-FACTORIAL HepG2 Assay for human Activator Protein 2 (AP-2) (AID 2282932); conditions: HepG2 AP-2 cis-reporter, Attagene transcription factor profiling; actives raise or lower the signal
Method in brief: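 Multiplexed mRNA reporter assay in HepG2: cis-regulated units report endogenous factor activity after 24 h treatment. Fluorescence from capillary electrophoresis of RT-PCR products gives the signal, with DMSO as baseline.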

[6] = ATG_BRE_CIS: Attagene CIS-FACTORIAL HepG2 Assay for human Bone Morphogenetic Protein (BMP) Response Element (BRE) (AID 2282933); conditions: HepG2 BMP response element reporter, Attagene transcription factor profiling; actives raise or lower the signal
Method in brief: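 Multiplexed cis-reporter assay, HepG2, 24 h exposure. mRNA from reporter units quantified via RT-PCR/CE; DMSO baseline; bidirectional curve fit.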

[7] = target: Retinoic acid receptor alpha (Homo sapiens) (UniProt P10276); experiment: ATG_DR5_RAR_CIS: Attagene CIS-FACTORIAL HepG2 Assay for human Retinoic Acid Receptor Alpha (RARE), DR5 submotif (AID 2282934); conditions: HepG2 Attagene cis-factorial RARE DR5 reporter, mRNA; actives raise or lower the signal;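 as to AC50: reporter responds to endogenous RAR alpha beta and gamma in HepG2 not RARA alone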
Method in brief: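 After 24 h of chemical exposure, transiently transfected HepG2 cells were lysed for total RNA; the DR5-regulated reporter transcript was quantified via RT-PCR and capillary electrophoresis, with activity fitted bidirectionally against DMSO.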

[8] = ATG_E_Box_CIS: Attagene CIS-FACTORIAL HepG2 Assay for human Enhancer Box (E-box) (AID 2282936); conditions: HepG2 E-box cis-reporter transcription, actives raise or lower the signal
Method in brief: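 First, HepG2 cells receive multiple cis-regulated reporter constructs by transient transfection. Next, chemicals are applied for 24 h. Finally, reporter mRNA is quantified via RT-PCR and capillary electrophoresis, with DMSO as baseline.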

[9] = ATG_M_61_CIS: Attagene CIS-FACTORIAL HepG2 Assay for M61 Transcription Factor (Internal Marker) (AID 2282937); conditions: HepG2 Attagene CIS-FACTORIAL M61 internal marker reporter; actives raise or lower the signal
Method in brief: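 Multiplexed reporter mRNA assay, HepG2 human hepatoma cells, 24 h treatment. Signal: FAM-labelled, HpaI-digested RT-PCR fragments by CE. Fit: bidirectional, baseline DMSO.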

[10] = ATG_EGR_CIS: Attagene CIS-FACTORIAL HepG2 Assay for human Early Growth Response 1 (EGR1) (AID 2282938); conditions: HepG2 Attagene CIS-FACTORIAL EGR reporter mRNA; actives raise or lower the signal
Method in brief: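 Multiplexed cis-reporter system in human hepatoma HepG2 cells, transiently transfected. Cells are dosed for 24 h; reporter transcripts are amplified, fluorescently tagged and sized by capillary electrophoresis, with DMSO as negative control.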

[11] = ATG_M_19_CIS: Attagene CIS-FACTORIAL HepG2 Assay for M19 Transcription Factor (Internal Marker) (AID 2282939); conditions: HepG2 Attagene CIS-FACTORIAL M19 internal marker reporter; actives raise or lower the signal
Method in brief: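 Signals come from fluorescence of labelled reporter-specific PCR fragments resolved by capillary electrophoresis, following 24 h treatment of HepG2 cells transfected with cis-promoter reporter units; activity was fitted in both directions relative to DMSO.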

[12] = APR_HepG2_P-H2AX_24hr: Apredica 24-hour HepG2 Assay for H2AX Phosphorylation (AID 2282920); conditions: high-content imaging, actives raise or lower the signal
Method in brief: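 High-content imaging of phospho-histone H2A.x immunofluorescence, nuclei counterstained with Hoechst 33342, in fixed HepG2 cells. Compounds ran 0.39–200 uM in duplicate for 24 h, final DMSO 0.5%. Signal change fitted both directions against DMSO.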

[13] = APR_HepG2_StressKinase_72hr: Apredica 72-hour HepG2 Assay for Stress Kinase (AID 2282921); conditions: HepG2 stress kinase (phospho-c-Jun) imaging, actives raise or lower the signal
Method in brief: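 Fluorescence intensity of Cy3-tagged anti-phospho-c-Jun antibody, quantified per cell from Hoechst-defined nuclei across six images per well, served as the read-out following 72 h exposure (0.39–200 uM, 0.5% v/v DMSO).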

[14] = APR_HepG2_StressKinase_24hr: Apredica 24-hour HepG2 Assay for Stress Kinase (AID 2282922); conditions: HepG2 stress kinase (phospho-c-Jun) imaging, actives raise or lower the signal
Method in brief: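 HepG2 cells exposed 24 h to 0.39–200 uM compound in duplicate (0.5% v/v DMSO final). Cells fixed in 3.7% formaldehyde, permeabilized and immunostained for phospho-c-Jun; read by high-content fluorescence imaging, fitted bidirectionally against DMSO.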

[15] = APR_HepG2_MitoMass_72hr: Apredica 72-hour HepG2 Assay for Mitochondrial Mass (AID 2282924); conditions: high-content imaging, actives raise or lower the signal;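 also: MitoTracker Red CMXRos stain intensity per cell imaged as mitochondrial mass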
Method in brief: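 HepG2 cells dosed 72 hr at 0.39–200 uM (0.5% DMSO), in duplicate. MitoTracker Red CMXRos 250 nM loaded 30 min before formaldehyde fixation; high-content fluorescence imaging, bidirectional fit versus DMSO.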

[16] = APR_HepG2_NuclearSize_72hr: Apredica 72-hour HepG2 Assay for Nuclear Size (AID 2282925); conditions: high-content imaging, actives raise or lower the signal
Method in brief: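 HepG2 cells dosed 72 h at 0.39–200 uM (10 concentrations, duplicate) in 0.5% v/v DMSO final. Fixed, Hoechst 33342-stained nuclei imaged; nuclear diameter measured by automated image analysis. Bidirectional fit versus DMSO.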

[17] = ATG_CMV_CIS: Attagene CIS-FACTORIAL HepG2 Assay for human CMV (Internal Marker) (AID 2282928); conditions: HepG2 CMV promoter reporter, transcription factor profiling; actives raise or lower the signal;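 also: endpoint acts as a background internal control marker rather than a target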
Method in brief: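 After transient transfection of HepG2 with reporter transcription units driven by cis-regulatory promoters, cells receive test chemical for 24 h. Labeled reporter amplicons, digested with HpaI, are sized and quantified by capillary electrophoresis against DMSO.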

[18] = target: Aryl hydrocarbon receptor (Homo sapiens) (UniProt P35869); experiment: ATG_Ahr_CIS: Attagene CIS-FACTORIAL HepG2 Assay for human Aryl Hydrocarbon Receptor (Ahr) (AID 2282930); conditions: HepG2 AhR cis-factorial reporter transcription; actives raise or lower the signal
Method in brief: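 Endogenous factor activity is tracked through cis-promoter reporter units transfected into HepG2 cells. Transcript levels at 24 h are read by fluorescent RT-PCR and capillary electrophoresis, with activity in either direction scored relative to DMSO.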

[19] = target: Transcription factor E2F1 (Homo sapiens) (UniProt Q01094); experiment: ATG_E2F_CIS: Attagene CIS-FACTORIAL HepG2 Assay for human E2F Transcription Factor 1 (AID 2282935); conditions: HepG2 Attagene cis-reporter, E2F reporter RNA transcripts; actives raise or lower the signal
Method in brief: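 Measures reporter transcript levels via RT-PCR with capillary electrophoresis detection in HepG2 cells harboring cis-regulated reporter units; 24 h post-dose; bidirectional curve fitting with DMSO as baseline.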

Measured: AC50

Retinoic acid receptor alpha (Homo sapiens), sequence (P10276 whole entry, looked up): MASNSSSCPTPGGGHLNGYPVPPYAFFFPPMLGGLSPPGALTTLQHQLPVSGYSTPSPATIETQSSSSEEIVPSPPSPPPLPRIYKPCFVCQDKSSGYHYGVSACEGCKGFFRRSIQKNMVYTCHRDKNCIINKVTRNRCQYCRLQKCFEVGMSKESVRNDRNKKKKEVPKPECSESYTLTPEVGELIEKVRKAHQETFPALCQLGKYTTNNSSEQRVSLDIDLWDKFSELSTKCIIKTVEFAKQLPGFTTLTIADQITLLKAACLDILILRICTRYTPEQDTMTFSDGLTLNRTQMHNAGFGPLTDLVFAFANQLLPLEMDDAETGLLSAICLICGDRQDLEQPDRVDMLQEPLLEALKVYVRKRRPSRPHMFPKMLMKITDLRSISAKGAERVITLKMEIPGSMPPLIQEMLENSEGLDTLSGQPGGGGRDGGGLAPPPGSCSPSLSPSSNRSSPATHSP
Aryl hydrocarbon receptor (Homo sapiens), sequence (P35869 whole entry, looked up): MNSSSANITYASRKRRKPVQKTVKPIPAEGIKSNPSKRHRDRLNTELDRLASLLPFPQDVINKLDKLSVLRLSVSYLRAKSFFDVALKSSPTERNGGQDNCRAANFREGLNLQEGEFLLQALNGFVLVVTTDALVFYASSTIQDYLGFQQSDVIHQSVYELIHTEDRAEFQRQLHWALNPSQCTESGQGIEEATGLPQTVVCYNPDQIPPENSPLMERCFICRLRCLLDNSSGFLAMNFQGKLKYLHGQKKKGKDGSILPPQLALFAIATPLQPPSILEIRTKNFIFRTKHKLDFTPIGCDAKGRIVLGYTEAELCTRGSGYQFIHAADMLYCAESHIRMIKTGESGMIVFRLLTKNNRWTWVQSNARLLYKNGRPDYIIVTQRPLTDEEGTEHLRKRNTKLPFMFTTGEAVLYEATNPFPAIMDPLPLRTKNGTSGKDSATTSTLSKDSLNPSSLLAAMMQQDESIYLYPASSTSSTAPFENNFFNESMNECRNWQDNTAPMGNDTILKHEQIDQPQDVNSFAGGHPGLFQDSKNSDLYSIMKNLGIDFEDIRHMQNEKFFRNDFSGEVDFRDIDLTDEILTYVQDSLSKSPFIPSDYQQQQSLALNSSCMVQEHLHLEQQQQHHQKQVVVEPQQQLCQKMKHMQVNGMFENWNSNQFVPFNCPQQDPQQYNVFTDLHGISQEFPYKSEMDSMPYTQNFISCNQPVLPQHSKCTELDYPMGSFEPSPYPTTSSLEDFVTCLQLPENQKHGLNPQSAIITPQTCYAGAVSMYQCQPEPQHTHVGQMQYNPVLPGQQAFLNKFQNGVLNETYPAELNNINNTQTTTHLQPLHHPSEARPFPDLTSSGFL
CCAAT/enhancer-binding protein beta (Homo sapiens), sequence (P17676 whole entry, looked up): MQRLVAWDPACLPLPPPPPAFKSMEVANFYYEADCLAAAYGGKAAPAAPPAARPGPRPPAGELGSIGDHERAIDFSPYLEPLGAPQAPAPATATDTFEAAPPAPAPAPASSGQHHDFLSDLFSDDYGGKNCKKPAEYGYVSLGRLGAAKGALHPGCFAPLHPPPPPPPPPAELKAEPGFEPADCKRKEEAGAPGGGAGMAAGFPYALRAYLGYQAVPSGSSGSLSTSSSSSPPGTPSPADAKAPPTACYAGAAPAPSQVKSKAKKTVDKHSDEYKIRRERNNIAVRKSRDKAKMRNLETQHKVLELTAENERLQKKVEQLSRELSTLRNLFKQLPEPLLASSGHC
Transcription factor E2F1 (Homo sapiens), sequence (Q01094 whole entry, looked up): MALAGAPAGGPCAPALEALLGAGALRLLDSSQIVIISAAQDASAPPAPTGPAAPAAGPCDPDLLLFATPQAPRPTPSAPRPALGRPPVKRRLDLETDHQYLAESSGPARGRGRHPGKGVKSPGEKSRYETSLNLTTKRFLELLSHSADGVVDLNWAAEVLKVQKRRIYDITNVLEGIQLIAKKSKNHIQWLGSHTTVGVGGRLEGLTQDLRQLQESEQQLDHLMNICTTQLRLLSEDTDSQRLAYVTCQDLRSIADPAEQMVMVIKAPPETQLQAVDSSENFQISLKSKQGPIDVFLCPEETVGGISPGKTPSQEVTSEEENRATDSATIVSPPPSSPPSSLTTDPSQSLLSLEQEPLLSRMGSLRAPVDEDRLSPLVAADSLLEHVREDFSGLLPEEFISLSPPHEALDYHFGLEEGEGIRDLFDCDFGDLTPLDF

Nc1ccc(N)cc1
active: [1] 11.7 µM | [3] 44.6 µM | [4] 70.9 µM | [7] 37.5 µM
inactive: [1] | [2] | [3] | [4] | [5] | [6] | [7] | [8] | [9] | [10] | [11]

O=C(O)C1(c2ccc3c(c2)OC[C@H](Cc2ccc(-c4ccccc4)cc2)[C@H]3O)CCCC1
active: [12] 108 µM | [13] 116 µM | [14] 111 µM | [15] 112 µM | [17] 6.98 µM | [4] 19.7 µM
not listed: [5] | [11]
inactive: all other assays above

CN(C)C(=S)S
active: [12] 12 µM | [13] 1.16 µM | [15] 0.0391 µM | [17] 26.2 µM | [3] 25.5 µM | [4] 25.9 µM
not listed: [5] | [7] | [8] | [19]
inactive: all other assays above

COCC(=O)N(c1c(C)cccc1C)[C@H](C)C(=O)OC
not listed: [12] | [13] | [14] | [15] | [16]
inactive: all other assays above

CCCCC(CC)COC(=O)Cl (stereo not drawn)
not listed: [11] | [12] | [13] | [14] | [15] | [16]
inactive: all other assays above

Cc1cc(Cl)ccc1OC(C)C(=O)O (stereo not drawn)
active: [18] 28.5 µM
not listed: [11] | [12] | [13] | [14] | [15] | [16]
inactive: all other assays above

Cc1cc(C)cc(C)c1
not listed: [10] | [18]
inactive: all other assays above

O=C(NC(=O)c1c(F)cccc1F)Nc1cc(Cl)c(Oc2ncc(C(F)(F)F)cc2Cl)c(Cl)c1
active: [3] 4.57 µM
not listed: [12] | [13] | [14] | [15] | [16]
inactive: all other assays above

OC(Cc1ccccc1Cl)(Cn1[nH]cnc1=S)C1(Cl)CC1 (stereo not drawn)
active: [4] 53 µM | [11] 64.6 µM
not listed: [12] | [13] | [14] | [15] | [16]
inactive: all other assays above

CCOP(=S)(OCC)O/N=C(\C#N)c1ccccc1
active: [3] 27.7 µM | [18] 0.657 µM | [4] 42.3 µM | [6] 31.6 µM
not listed: [12] | [13] | [14] | [15] | [16]
inactive: all other assays above

OCC(c1ccc(Cl)cc1)c1ccc(Cl)cc1
active: [17] 45.2 µM | [3] 50.2 µM | [4] 51.6 µM | [10] 53.2 µM
not listed: [11] | [12] | [13] | [14] | [15] | [16]
inactive: all other assays above

CC(C)O.CC(C)O.OCCN(CCO)CCO.OCCN(CCO)CCO.[Ti]
not listed: [1] | [6] | [18]
inactive: all other assays above

CCOC(=O)Cc1ccccc1
not listed: [11] | [12] | [13] | [14] | [15] | [16]
inactive: all other assays above

OCCN(CCO)CCO
not listed: [18]
inactive: all other assays above

Oc1cc(Cl)c(Cl)cc1Cl
active: [12] 38.9 µM | [13] 51.8 µM | [1] 39.7 µM | [2] 46.5 µM | [17] 27.2 µM | [4] 25.9 µM | [6] 26.8 µM | [10] 66.6 µM
not listed: [7]
inactive: all other assays above

CC(C)CP(=S)(S)CC(C)C
not listed: [12] | [13] | [14] | [15] | [16]
inactive: all other assays above
